# Assay results: PubChem BioAssay AID588855 (National Center for Advancing Translational Sciences (NCATS), 2011)
# The whole screen tested about 410,000 compounds, of which about 5,000 (1.2%) were called active. Inconclusive results (about 13%) are left out. What follows is part of a selection rich in actives, with near analogues and random picks from the rest. Values without a mark were called inactive. Calls follow the shape of the dose curve; as a rule, active = well fitted inhibition curve with a large enough effect; inconclusive = small, poorly fitted or top-dose-only effect; inactive = no such curve, though single readings can be large or run the other way.
# Test: qHTS for Inhibitors of TGF-b; also: nearly all actives have a fitted effect of over 65% in size
# Conditions: HepG2 CAGA-GFP TGF-b/SMAD3 reporter, GFP fluorescence, 18 h, TGF-beta stimulated, 500 pg/mL final; series mostly up to 46.1 µM; activity, negative = inhibition: at the top concentration
# Procedure, shortened: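 GFP signal (ex488/em500-530) from TGF-beta-stimulated HEPG2 CAGA-GFP cells, 500 pg/mL final, 18 h at 37 degrees C in DMEM plus 1% FBS, normalized to unstimulated and DMSO-stimulated controls.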
# % is scaled to controls: 0 for no effect and ±100 for the full control effect; potency is read from the fitted curve at half-maximal effect.
Structure (SMILES),"activity, negative = inhibition [%]",Potency
C#CCOc1ccc(C2CC(=O)Nc3c2c(C)nn3-c2nc(C)cc(C)n2)cc1 (stereo unspecified),-1.64,–
CCOc1ccc(OCCSc2nc3ccccc3n2CC(=O)O)cc1,6.92,–
Cc1nn(CC(=O)N2CCN(c3cccc(C(F)(F)F)c3)CC2)c(=O)c2cc3sccc3n12,-15.7,–
Cc1ccnc(NC(=O)C2CCN(S(=O)(=O)c3c(C)c(C)cc(C)c3C)CC2)c1,–,11.2 µM (active)
COC(=O)c1c(C)oc2ccc(N(C(=O)Oc3ccccc3)S(=O)(=O)c3ccccc3)cc12,-0.887,–
CCc1ccc(C2C(C(=O)Nc3ccccc3)=C(C)Nc3c(C(=O)Nc4ccc(C)cc4)cnn32)cc1 (stereo unspecified),-29.9,–
COc1ccc(N2CCN(c3nc(-c4ccccc4F)nc4ccccc34)CC2)cc1,-10.1,–
CC(C)(C)c1ccc(C(=O)C[N+]2(C)CCCc3ccccc32)cc1 (stereo unspecified),-15.7,–
Cc1ccc(Cn2cc(CCC(=O)NCc3ccc(OC(C)C)cc3)c3ccccc32)cc1,-19.7,–
COc1ccccc1N1CCN(C2C(=O)c3ccccc3N2C(C)=O)CC1 (stereo unspecified),0,–
O=C(c1ccc(S(=O)(=O)N2CCCC2)cc1)N1CCN(c2ccccc2F)CC1,-7.28,–
FC(F)(F)c1cccc(N/N=C/c2ccccc2)c1,–,11.2 µM (active)
COc1ccc(C(=O)Nc2onc3c2CCCC3)cc1,6.55,–
C/C(=N/Nc1ccc(Cl)cc1)c1cnnc(-c2ccccc2)n1,0.78,–
Clc1ccc(Nc2nc(-c3cccs3)cs2)nc1,–,11.2 µM (active)
O=S(=O)(NCCOc1cccc2cccnc12)c1ccc(F)cc1,-15.5,–
O=c1[nH]c(CCl)nc2cc(-c3ccc(Cl)cc3)sc12,–,5.01 µM (active)
Nc1ccc(/C=C/c2ccnc3ccccc23)c([N+](=O)[O-])c1,1.61,–
CCCCNS(=O)(=O)CCNCc1ccccc1OC,6.03,–
Cc1cccc(OCCCC(=O)Nc2sc3c(c2C(N)=O)CCC(C)C3)c1 (stereo unspecified),0.0551,–
Cc1cccc(C(=O)Nc2nnc(S(=O)(=O)N3CCCCCC3)s2)c1,-24.8,–

Structure (SMILES),"activity, negative = inhibition [%]",Potency
CN(C)CCNC(=O)c1ccc(Cl)c2cc3ccccc3nc12,–,3.55 µM (active)
COc1ccc(CCN2C(=O)C(C)=C(C)C2=O)cc1OC,1.46,–
O=C(NNC(=O)c1ccc(-c2ccccc2)cc1)Nc1ccccc1,-0.136,–
CNCCCOc1cc2nc(N3CCCN(C)CC3)nc(NC3CCN(C)CC3)c2cc1OC,22,–
Cc1cc(C)nc(S/C=C/C(=O)c2ccccc2)n1,–,3.16 µM (active)
CC(C)c1ccc(NC(=O)c2cc(S(=O)(=O)N3CCc4ccccc4C3)ccc2F)cc1,17.2,–
Nc1c(Cl)cc(-c2csc(N3CCCC3c3nc4cc(Cl)c(Cl)cc4n3CCOCCO)n2)cc1Cl (stereo unspecified),3.19,–
Cc1ccc(C)n1NC(=O)c1ccc([N+](=O)[O-])cc1,-1.59,–
COc1ccccc1NC(=O)CSc1oc(-c2ccco2)nc1S(=O)(=O)c1ccc(Br)cc1,-1.11,–
Cc1ccc(C2C=C(c3ccc(Cl)cc3)Nc3nc(NC(=O)CCC(=O)O)nn32)cc1 (stereo unspecified),26.6,–
COc1ccc(NC(=O)CCNS(=O)(=O)c2ccc3c(c2)CCCC(=O)N3)cc1Cl,2.37,–
COc1ccc(NC(=S)NC2CCS(=O)(=O)C2)cc1 (stereo unspecified),-2.2,–
Cc1ccc(S(=O)(=O)N2[C@@H](c3cccc(Cl)c3)C(C(=O)O)=CC[C@H]2c2ccc(Cl)c(Cl)c2)cc1,–,15.8 µM (active)
COc1ccc(CC(N)c2csc(NC(=O)Nc3ccc(C(C)C)cc3)n2)cc1 (stereo unspecified),-98.2,–
Cc1ccc(-c2nnc(Nc3cccc(Br)c3)c3ccccc23)cc1S(=O)(=O)NCC1CCCO1 (stereo unspecified),-2.65,–
CC(C)S(=O)(=O)c1oc(-c2ccc(F)cc2)nc1S(=O)(=O)c1ccc(F)cc1,–,1.26 µM (active)
Cc1[nH]c2ccccc2c1C(=O)C(=O)N(C)c1ccccc1,-12,–
COc1ccc(-c2nc(Cn3c(=O)cc(C)c4c(C)nn(-c5ccccc5)c43)c(C)o2)cc1OC,36.5,–
CCOC(=O)c1c(-c2ccccc2)oc2cc(Br)c(O)c(C=O)c12,0,–
COC(=O)c1cccc(Cn2nnc3sc4c(c3c2=O)CCC(C(C)(C)C)C4)c1 (stereo unspecified),2.33,–
CCCCN(CC)C(=O)c1c[nH]c2ccc(S(=O)(=O)Nc3cccc(OC)c3)cc2c1=O,2.08,–

Structure (SMILES),"activity, negative = inhibition [%]",Potency
O=C(CSc1ncc(-c2ccccc2)[nH]1)Nc1ccc(F)cc1F,0,–
COc1ccc(CCNC(=O)c2cnc3sc(N4CCCCCC4)nn3c2=O)cc1OC,-10.2,–
O=C(OCC(=O)N1CCN(C(=O)c2ccco2)CC1)c1cccc(O)c1,-8.99,–
CN(C)C(CNC(=O)c1cc2ccccc2o1)c1ccccc1 (stereo unspecified),-11.8,–
CCn1c(CNC(=O)C23CC4CC(CC(C4)C2)C3)nnc1SCC(=O)Nc1ccc(OC)cc1,-22.1,–
O=C(CCn1ccc2cc(S(=O)(=O)N3CCCC3)ccc21)NCc1cccc(Cl)c1,-17.6,–
Cc1ccccc1C(CC(=O)c1cccs1)C(C#N)C#N (stereo unspecified),–,20 µM (active)
OCCNc1nc(Nc2ccc(Cl)c(Cl)c2)nc2ccccc12,–,11.2 µM (active)
O=[N+]([O-])c1ccccc1SNc1ccccn1,-21.9,–
COc1ccc2nc(N3CCN(C(=O)c4ccc([N+](=O)[O-])o4)CC3)sc2c1,–,10 µM (active)
CCN(CC)c1ccc(/C=C/c2c(C)cnc3ccc(C)cc23)cc1,-5.97,–
CCC(=O)N1c2ccccc2CC1C(=O)N1CCN(c2ccccc2F)CC1 (stereo unspecified),-0.708,–
Cc1ccc(Nc2c(-c3ccc(N(C)C)cc3)nc3nc[nH]n23)cc1,9.98,–
O=C1COc2ccc(-c3csc(-c4ccc(Cl)cc4)n3)cc2N1,4.59,–
O=C(NC(c1ccc(Cl)cc1)c1cnccn1)C1CCN(Cc2ccc(Cl)cc2)CC1 (stereo unspecified),2.45,–
CCC1=Nc2cc(C(=O)NCC(C)c3ccccc3)ccc2Sc2ccc(C)cc21 (stereo unspecified),4.45,–
Cc1ccn2c(Nc3ccc4c(c3)OCCO4)c(-c3ccc(C)s3)nc2c1,23.7,–
CC(NC(=O)CCC(=O)N1CCN(S(=O)(=O)c2ccc(Cl)cc2)CC1)c1ccccc1 (stereo unspecified),-13.8,–
CN1CCN(c2ccc([N+](=O)[O-])c(Sc3nc4ccccc4[nH]3)c2)CC1,4.28,–
